From publication PMC5540273 (PLoS ONE, 2017)
Where two headings read alike, the source gives them in different places.

What was measured:
CSK = conditions: concentration: 1 μM, replicates: in singlicate; n = 1
CSNK1A1L = conditions: concentration: 1 μM, replicates: in singlicate; n = 1
CSNK1A1 = conditions: concentration: 1 μM, replicates: in singlicate; n = 1
CSNK1D = conditions: concentration: 1 μM, replicates: in singlicate; n = 1
CSNK1E = conditions: concentration: 1 μM, replicates: in singlicate; n = 1
CSNK1G1 = conditions: concentration: 1 μM, replicates: in singlicate; n = 1
CSNK1G2 = conditions: concentration: 1 μM, replicates: in singlicate; n = 1
CSNK1G3 = conditions: concentration: 1 μM, replicates: in singlicate; n = 1
CSNK2A1 = conditions: n = 1
CSNK2A2 = conditions: n = 1
[1] = concentration: 1 μM, replicates: in singlicate
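Further: KINOMEscan kinase panel screen.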

CS(=O)(=O)Cc1ccc(Nc2nccc(-c3c(-c4cccc(NC(=O)C5CCCCC5)c4)nn4ncccc34)n2)cc1 [GSK350559]
%Inh (CSK): 10% | %Inh (CSNK1A1L): 0% | %Inh (CSNK1A1): 7% | %Inh (CSNK1D): 0% | %Inh (CSNK1E): 20% | %Inh (CSNK1G1): 2% | %Inh (CSNK1G2): 5% | %Inh (CSNK1G3): 4% | %Inh (CSNK2A1; 1 µM): 17% | %Inh (CSNK2A2; 1 µM): 1%

CCn1c(-c2ccccc2)nc2cnccc21 [SB-733416]
%Inh (CSK): 0% | %Inh (CSNK1A1L): 11% | %Inh (CSNK1A1): 0% | %Inh (CSNK1D): 2% | %Inh (CSNK1E): 24% | %Inh (CSNK1G1): 0% | %Inh (CSNK1G2): 0% | %Inh (CSNK1G3): 11% | %Inh (CSNK2A1; [1]): 0% | %Inh (CSNK2A2; [1]): 1%

COc1cc2ncnc(Nc3cccc(Br)c3)c2cc1OC.Cl [GI230329]
%Inh (CSK): 0% | %Inh (CSNK1A1L): 10% | %Inh (CSNK1A1): 0% | %Inh (CSNK1D): 0% | %Inh (CSNK1E): 31% | %Inh (CSNK1G1): 12% | %Inh (CSNK1G2): 0% | %Inh (CSNK1G3): 26% | %Inh (CSNK2A1; [1]): 8% | %Inh (CSNK2A2; [1]): 0%

COc1ccc(CSc2nnc(-c3ccc4ncsc4c3)o2)cc1C(F)(F)F
%Inh (CSK): 0% | %Inh (CSNK1A1L): 0% | %Inh (CSNK1A1): 0% | %Inh (CSNK1D): 0% | %Inh (CSNK1E): 0% | %Inh (CSNK1G1): 0% | %Inh (CSNK1G2): 0% | %Inh (CSNK1G3): 0% | %Inh (CSNK2A1; [1]): 0% | %Inh (CSNK2A2; [1]): 2%

Cl.Cl.Cl.N#Cc1ccc(CCNc2nccc(-c3cccc(CN4CCNCC4)c3)n2)cc1 [GSK2137462]
%Inh (CSK): 15% | %Inh (CSNK1A1L): 2% | %Inh (CSNK1A1): 0% | %Inh (CSNK1D): 23% | %Inh (CSNK1E): 55% | %Inh (CSNK1G1): 13% | %Inh (CSNK1G2): 0% | %Inh (CSNK1G3): 14% | %Inh (CSNK2A1; [1]): 20% | %Inh (CSNK2A2; [1]): 30%
